molecular target: FRMD4B; test: pooled miR-30 sensor sort-seq; sequence = guide strand; conditions: shRNA
Further: reference of the scale not given here.

Sequence	sensor-assay potency score (higher = more potent)
TAGAAGTTTGGGCTGAACCAGC	-0.701
TTTGCTTTGCTTCCGGTCCAAG	-1.02
TTACTTGCCATGATGAACTGAC	0.412
TTCCATTGGAATAACTTCCGAG	0.389
TTGCTCTTCACTAACTTCTGAG	-0.0574

molecular target: FRRS1; test: as above; conditions: shRNA

Sequence	sensor-assay potency score (higher = more potent)
TATGCTAACAGTAGTCATCCAT	0.0935
ATAAGCATCATCATCACCCATC	-0.528
TAAATTGCCAACACTGCCTTTT	-0.275
TTCAACTCCAGAACAACCTCAG	0.767
TAACAGTAGTCATCCATGCCAC	-0.274
TAAGGCACCATGAACCTTCAGA	-0.182
TTATTCTAGCAGCTGTTCCCAT	-0.391
TTTTATACTTCTCAACAACTGT	-0.421
TTCTTCTGAAAGAACACTGCAT	0.427
AAGAACACTGCATAACACCGTC	-0.249
TGACAAAGTAACTTCAATCTGA	0.192
TAACTTCAATCTGATCTCCTGG	0.0664

molecular target: FTL; test: as above; conditions: shRNA

Sequence	sensor-assay potency score (higher = more potent)
TTGATAAGCTTCACTTCCTCAT	-0.312
ATGAAGATCCAAAAGGGCCTGG	-0.154
TCCAGAGCCACATCATCGCGGT	-0.991
TAAGCTTCACTTCCTCATCTAG	-0.516
TTCAGGAGACGCTCGTAGCCCT	-0.927
TTTCGAAGAGATACTCGCCCAG	-0.301
TTCTCCTCGGCCAATTCGCGGA	-1.13
ATCTAGGAAGTGAGTCTCCAGG	-1.73
TCTAGGAAGTGAGTCTCCAGGA	-0.902
TTTTACCCCACTCATCTTCAGC	-1.2
TTCCAGAGCCACATCATCGCGG	-0.592
TTGACCAGGCTGTTGACGGCTG	-0.48
TTTTTCTCCAGGGCCATGGCAG	-1.05
TACCCCACTCATCTTCAGCTGG	-0.815
TTGATGTCCTGGAAGAGAGCGC	-0.331
TGATAAGCTTCACTTCCTCATC	-1.37
TAGGAAGTGAGTCTCCAGGAAG	-1.72
TTCAGCTGGCTTCTTGATGTCC	-0.855
TTTGCATCTTCAGGAGACGCTC	-0.792
TCGCGGTCGAAATAGAAGCCCA	-1.25
TCTTGATAAGCTTCACTTCCTC	-0.871
TTGCATCTTCAGGAGACGCTCG	-0.127
TTCGAAGAGATACTCGCCCAGC	-0.73
